Compounds with a hit are over-represented: about 6.8% of the library has one in this group of screens.
Abs 340nm = compounds absorbing at 340 nm; fold change at 10 µM; compound absorbance at 340 nm, fold over control; 65,000 tested, under 10 active; AID 708;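 active means at 10 µM dose, initial 340 nm absorbance at least 2 fold that of control wells; inactive means change under 2 fold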;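 further: initial absorbance extrapolated from kinetic A340 decline of NADH oxidation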
Spn PMK inh = blocks S. pneumoniae phosphomevalonate kinase. purified PMK, PK/LDH-coupled NADH absorbance 340 nm. inhibition, % at 10 µM. 65,000 tested, 0.49% active;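 active means top-ranked compounds by inhibition in the single 10 µM screen, taking a fixed number of the strongest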;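 further: 0% = full reaction with DMSO carrier and 100% = background rate without enzyme reaction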
Autofluor 339 = intrinsic fluorescence of library compounds, ex339/em460 – biochemical, MLSMR library, data from DPM-DC assay, artefact control, profiling panel; compound autofluorescence, ex339/em460 nm, NADH buffer; active compounds read high; 1 = no-compound wells, NADH background; fluorescence fold increase at 10 µM; 65,000 tested, 5.5% active;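 active means at 10 µM, mean starting fluorescence two-fold or more over control wells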;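 further: signal is the first read of a kinetic run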
MK inhibit = blocks S. pneumoniae mevalonate kinase. inhibition, % at 10 µM. purified MK, PK/LDH-coupled NADH absorbance 340 nm. AID 555. 65,000 tested, 0.48% active;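 active means ranked among the strongest by inhibition in the single 10 µM screen, a fixed top-ranked set picked for dose follow-up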
DPM-DC inhibit = blocks S. pneumoniae diphosphomevalonate decarboxylase; purified DPM-DC, PK/LDH coupled NADH fluorescence; calls only at 10 µM; 65,000 tested, 0.49% active;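 active means the 320 compounds with the highest percent inhibition in the single-dose primary screen, excluding strongly autofluorescent ones, cut at about 32% in these data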;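 further: kinetic rate of NADH fluorescence loss reporting ADP formed by the decarboxylase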
NADH enzymes = blocks coupling enzymes of NAD/NADH assays; AID 774; IC50, µM (doses to about 10 µM), for inactives: at the highest dose inhibition; 65,000 tested, 0.02% active; coupled PK/LDH NADH assays, four targets;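 active means single-dose screening hits from any of four coupled enzyme assays that gave an IC50 when retested across doses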;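 further: the DPM-DC format reads NADH fluorescence rather than 340 nm absorbance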
* = called active by the depositor.

How did O=C(NCN1C(=O)C2C3C=CC(C3)C2C1=O)OC1CCCCC1 (centres undefined) do in these assays?
Abs 340nm: 0.99; Spn PMK inh: 6.0; Autofluor 339: 1.05; MK inhibit: 3.0; DPM-DC inhibit: inactive; NADH enzymes: 3.0%

How did CCOC(=O)CNc1c(-c2ccc(Cl)cc2)nc2cnccn12 do in these assays?
Abs 340nm: 1.09; Spn PMK inh: 20.0; Autofluor 339: 4.86*; MK inhibit: 0.0; NADH enzymes: 10.0%

Results for O=C(Nc1nnc(-c2ccccc2Cl)o1)c1cccnc1 ?
Abs 340nm: 1.08; Spn PMK inh: 3.0; Autofluor 339: 1.08; MK inhibit: 0.0; DPM-DC inhibit: inactive; NADH enzymes: 1.0%

How did Cc1ccc(-c2nc3c(=O)n(C)c4ccccc4c3o2)cc1 do in these assays?
Abs 340nm: 1.03; Spn PMK inh: 7.0; Autofluor 339: 4.65*; MK inhibit: 3.0; NADH enzymes: 5.0%

How did CCCCNC(=O)CCCCCNS(=O)(=O)c1ccc(OC)cc1 do in these assays?
Abs 340nm: 1.01; Spn PMK inh: 10.0; Autofluor 339: 1.06; MK inhibit: 0.0; DPM-DC inhibit: inactive; NADH enzymes: 3.0%

How did Cn1cccc1C(=S)N=P(C1CCCCC1)(N1CCOCC1)N1CCOCC1 do in these assays?
Abs 340nm: 1.09; Spn PMK inh: 14.0; Autofluor 339: 1.05; MK inhibit: 13.0; DPM-DC inhibit: inactive; NADH enzymes: 9.0%

Results for CCOc1cccc(-c2nn3c(-c4ccco4)nnc3s2)c1 ?
Abs 340nm: 1.04; Spn PMK inh: 6.0; Autofluor 339: 1.1; MK inhibit: 2.0; DPM-DC inhibit: inactive; NADH enzymes: 3.0%

What do the screens show for `CN(C)/C=C1\C(=O)c2ccc(N(C)C)nc2CC1c1ccccc1` (centres undefined)?
Abs 340nm: 1.11; Spn PMK inh: 8.0; Autofluor 339: 2.02*; MK inhibit: 0.0; DPM-DC inhibit: inactive; NADH enzymes: 8.0%

Results for CN(C(=O)C1CCCO1)c1nnc(-c2ccccn2)s1 (centres undefined) ?
Abs 340nm: 1.16; Spn PMK inh: 0.0; Autofluor 339: 4.85*; MK inhibit: 1.0; NADH enzymes: 1.0%

How did O=C(Nc1ccc2nc(-c3ccco3)c(-c3ccco3)nc2c1)N1CCCCCC1 do in these assays?
Abs 340nm: 1.15; Spn PMK inh: 9.0; Autofluor 339: 2.67*; MK inhibit: 16.0; DPM-DC inhibit: active; NADH enzymes: 19.0%

What do the screens show for `COCCNC(=O)CSc1nc2ccc(N3CCOCC3)cc2c(=O)n1CCc1ccccc1`?
Abs 340nm: 1.04; Spn PMK inh: 7.0; Autofluor 339: 4.1*; MK inhibit: 10.0; NADH enzymes: 9.0%

What do the screens show for `COc1ccc2c(c1)-c1ccccc1S(=O)(=O)N2C(C)=O`?
Abs 340nm: 1.03; Spn PMK inh: 7.0; Autofluor 339: 3.65*; MK inhibit: 0.0; DPM-DC inhibit: active; NADH enzymes: 15.0%

How did CC(C)Cc1cc(C(=O)NCCCN2CCOCC2)no1 do in these assays?
Abs 340nm: 1.04; Spn PMK inh: 4.0; Autofluor 339: 1.08; MK inhibit: 40.0; DPM-DC inhibit: inactive; NADH enzymes: 15.0%

How did Clc1ccc(SCCn2ccnc2)cc1 do in these assays?
Abs 340nm: 0.99; Spn PMK inh: 0.0; Autofluor 339: 1.02; MK inhibit: 41.0*; DPM-DC inhibit: inactive; NADH enzymes: 4.0%

Results for CCCCn1c(SCC(=O)c2ccc(OC)cc2OC)nc2cc(S(N)(=O)=O)ccc21 ?
Abs 340nm: 1.05; Spn PMK inh: 10.0; Autofluor 339: 2.53*; MK inhibit: 4.0; DPM-DC inhibit: inactive; NADH enzymes: 14.0%

Results for Cc1noc(C)c1C(=O)OCC(=O)NCCC1=CCCCC1 ?
Abs 340nm: 1.02; Spn PMK inh: 15.0; Autofluor 339: 1.1; MK inhibit: 0.0; DPM-DC inhibit: inactive; NADH enzymes: 5.0%

Results for CC1(CCc2ccc3c(c2)OCO3)NC(=O)c2ccccc2N1 (centres undefined) ?
Abs 340nm: 1.04; Spn PMK inh: 4.0; Autofluor 339: 3.76*; MK inhibit: 5.0; NADH enzymes: 5.0%

What do the screens show for `COc1ccc(-c2cc(C(=O)N3CCN(c4ccccn4)CC3)c3ccccc3n2)cc1`?
Abs 340nm: 1.08; Spn PMK inh: 16.0; Autofluor 339: 2.66*; MK inhibit: 0.0; DPM-DC inhibit: inactive; NADH enzymes: 9.0%

Assay outcomes (PubChem)
